Test results: article PMC12820563, “FoxP3 forms a head-to-head dimer in vivo and stabilizes its multimerization on adjacent microsatellites”
The full ranking holds about 16,000 sequences; the median of “rpm ratio (pull-down/input)” is about 0.5, and the highest 2% start at about 5.5. Only a selection was taken, and the highest values are over-represented in it overall.

What follows are sequences tested against T1, MBP-FoxP3dN (Mus musculus, UniProt Q99JB6 188-423) (assay: PD-seq (MBP pull-down with sequencing); 20 mM Tris-HCl pH 7.5, 100 mM NaCl, 1.5 mM MgCl2, 0.4 uM protein, 0.1 uM dsDNA library, 30 min, room temperature, amylose pull-down; high values mean tight binding). Settings: protein: recombinant; tags: His6-MBP; chain copies: 2; dsDNA, one strand shown.
T1 sequence: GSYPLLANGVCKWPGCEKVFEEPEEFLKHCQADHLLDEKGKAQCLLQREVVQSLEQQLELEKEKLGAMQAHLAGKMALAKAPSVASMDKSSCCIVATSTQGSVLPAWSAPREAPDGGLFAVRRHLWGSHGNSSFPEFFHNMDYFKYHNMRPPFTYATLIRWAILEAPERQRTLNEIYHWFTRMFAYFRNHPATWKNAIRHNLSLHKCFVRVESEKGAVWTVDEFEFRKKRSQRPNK
Summary of the method: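 A degenerate double-stranded DNA library, filled in with Klenow, was added at 0.1 µM to 0.4 µM His6-MBP-tagged mouse FoxP3 or FoxP1 fragment lacking the N-terminus, expressed in E. coli. Incubation lasted 30 min at room temperature in Tris pH 7.5 buffer with NaCl and MgCl2, after which complexes were collected on amylose resin, washed three times, digested with proteinase K to free the DNA, barcoded by PCR and sequenced by Illumina. Binding is the pooled-replicate reads-per-million enrichment of pull-down over input.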

Sequence	binding signal
GATGATTGTTCTCCCAGCTGATGAATTTTGTTTCTCGAGTAAACAAATTTTCCTAATCTTTCTGTTCAAGCGCCATCTAC	5.54 RPM ratio (pull-down/input)
GATGATTGTTCTCCCAGCTGATGAATTCGGTAGGTCGAGTAAACAAATTTTCCTAATCTTTCTGTTCAAGCGCCATCTAC	0.485 RPM ratio (pull-down/input)
GATGATTGTTCTCCCAGCTGATGAATTGATTCAGTCGAGTAAACAAATTTTCCTAATCTTTCTGTTCAAGCGCCATCTAC	0.28 RPM ratio (pull-down/input)
GATGATTGTTCTCCCAGCTGATGAATTGCGTAATTCGAGTAAACAAATTTTCCTAATCTTTCTGTTCAAGCGCCATCTAC	1.58 RPM ratio (pull-down/input)
GATGATTGTTCTCCCAGCTGATGAATTTTCGCATTCGAGTAAACAAATTTTCCTAATCTTTCTGTTCAAGCGCCATCTAC	6.27 RPM ratio (pull-down/input)
GATGATTGTTCTCCCAGCTGATGAATTTTTTGTGTCGAGTAAACAAATTTTCCTAATCTTTCTGTTCAAGCGCCATCTAC	0.531 RPM ratio (pull-down/input)
GATGATTGTTCTCCCAGCTGATGAATTTTTTGACTCGAGTAAACAAATTTTCCTAATCTTTCTGTTCAAGCGCCATCTAC	0.273 RPM ratio (pull-down/input)
GATGATTGTTCTCCCAGCTGATGAATTTTATGTATCGAGTAAACAAATTTTCCTAATCTTTCTGTTCAAGCGCCATCTAC	3.53 RPM ratio (pull-down/input)
GATGATTGTTCTCCCAGCTGATGAATTCTTTAGTTCGAGTAAACAAATTTTCCTAATCTTTCTGTTCAAGCGCCATCTAC	0.297 RPM ratio (pull-down/input)
GATGATTGTTCTCCCAGCTGATGAATTGTACTATTCGAGTAAACAAATTTTCCTAATCTTTCTGTTCAAGCGCCATCTAC	0.669 RPM ratio (pull-down/input)
GATGATTGTTCTCCCAGCTGATGAATTGGCCACGTCGAGTAAACAAATTTTCCTAATCTTTCTGTTCAAGCGCCATCTAC	0.526 RPM ratio (pull-down/input)
GATGATTGTTCTCCCAGCTGATGAATTATAGAACTCGAGTAAACAAATTTTCCTAATCTTTCTGTTCAAGCGCCATCTAC	0.249 RPM ratio (pull-down/input)
GATGATTGTTCTCCCAGCTGATGAATTGTGTTTTTCGAGTAAACAAATTTTCCTAATCTTTCTGTTCAAGCGCCATCTAC	6.66 RPM ratio (pull-down/input)
GATGATTGTTCTCCCAGCTGATGAATTCTCCCATTCGAGTAAACAAATTTTCCTAATCTTTCTGTTCAAGCGCCATCTAC	0.243 RPM ratio (pull-down/input)
GATGATTGTTCTCCCAGCTGATGAATTTCCTGTGTCGAGTAAACAAATTTTCCTAATCTTTCTGTTCAAGCGCCATCTAC	0.352 RPM ratio (pull-down/input)
GATGATTGTTCTCCCAGCTGATGAATTAGGTGGCTCGAGTAAACAAATTTTCCTAATCTTTCTGTTCAAGCGCCATCTAC	0.625 RPM ratio (pull-down/input)

Sequence	binding signal
GATGATTGTTCTCCCAGCTGATGAATTGGGAATTTCGAGTAAACAAATTTTCCTAATCTTTCTGTTCAAGCGCCATCTAC	1.3 RPM ratio (pull-down/input)
GATGATTGTTCTCCCAGCTGATGAATTTATTTTCTCGAGTAAACAAATTTTCCTAATCTTTCTGTTCAAGCGCCATCTAC	5.54 RPM ratio (pull-down/input)
GATGATTGTTCTCCCAGCTGATGAATTCTGCCTCTCGAGTAAACAAATTTTCCTAATCTTTCTGTTCAAGCGCCATCTAC	5.87 RPM ratio (pull-down/input)
GATGATTGTTCTCCCAGCTGATGAATTGAGCCCCTCGAGTAAACAAATTTTCCTAATCTTTCTGTTCAAGCGCCATCTAC	0.983 RPM ratio (pull-down/input)
GATGATTGTTCTCCCAGCTGATGAATTGAATGTGTCGAGTAAACAAATTTTCCTAATCTTTCTGTTCAAGCGCCATCTAC	1.26 RPM ratio (pull-down/input)
GATGATTGTTCTCCCAGCTGATGAATTGTGCACCTCGAGTAAACAAATTTTCCTAATCTTTCTGTTCAAGCGCCATCTAC	2.92 RPM ratio (pull-down/input)
GATGATTGTTCTCCCAGCTGATGAATTACTGAGCTCGAGTAAACAAATTTTCCTAATCTTTCTGTTCAAGCGCCATCTAC	0.258 RPM ratio (pull-down/input)
GATGATTGTTCTCCCAGCTGATGAATTGGTACGCTCGAGTAAACAAATTTTCCTAATCTTTCTGTTCAAGCGCCATCTAC	0.466 RPM ratio (pull-down/input)
GATGATTGTTCTCCCAGCTGATGAATTTTATTAGTCGAGTAAACAAATTTTCCTAATCTTTCTGTTCAAGCGCCATCTAC	4.27 RPM ratio (pull-down/input)
GATGATTGTTCTCCCAGCTGATGAATTCCTTTGGTCGAGTAAACAAATTTTCCTAATCTTTCTGTTCAAGCGCCATCTAC	0.395 RPM ratio (pull-down/input)
GATGATTGTTCTCCCAGCTGATGAATTCTTCGATTCGAGTAAACAAATTTTCCTAATCTTTCTGTTCAAGCGCCATCTAC	0.253 RPM ratio (pull-down/input)
GATGATTGTTCTCCCAGCTGATGAATTGGGGGAGTCGAGTAAACAAATTTTCCTAATCTTTCTGTTCAAGCGCCATCTAC	0.355 RPM ratio (pull-down/input)
GATGATTGTTCTCCCAGCTGATGAATTTGCTGTATCGAGTAAACAAATTTTCCTAATCTTTCTGTTCAAGCGCCATCTAC	4.72 RPM ratio (pull-down/input)
GATGATTGTTCTCCCAGCTGATGAATTACGCCACTCGAGTAAACAAATTTTCCTAATCTTTCTGTTCAAGCGCCATCTAC	6.17 RPM ratio (pull-down/input)
GATGATTGTTCTCCCAGCTGATGAATTACGTGGGTCGAGTAAACAAATTTTCCTAATCTTTCTGTTCAAGCGCCATCTAC	0.527 RPM ratio (pull-down/input)
GATGATTGTTCTCCCAGCTGATGAATTTATTTTTTCGAGTAAACAAATTTTCCTAATCTTTCTGTTCAAGCGCCATCTAC	4.63 RPM ratio (pull-down/input)
